Laboratory results as given in PubChem BioAssay AID1159580 (chemical genetic matrix, 2015).
About 2,000 (36%) of roughly 5,500 compounds were called active. Inconclusive results (about 18%) are left out. Cut-off read from the data, not from the text of the source: active = normalized growth mostly below about 0.91 (no sharp cut-off); inconclusive = no clear call, values can overlap the other calls; inactive = mostly above about 0.92. The list shows a part of the results.

Assay: chemical genetic growth profiling, strain panel (AID 1159580);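 note: tested at 20 µM; growth read once vehicle control cultures reached saturation at 30 °C; 1 = growth at the plate median or of vehicle wells; lower values mean less growth of the strain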
Conditions: growth OD
[1] = S. cerevisiae deletion strains, locus YAL013W, strain DEP1, active compounds read low
[2] = S. cerevisiae deletion strains, locus YDR150W, strain NUM1, active compounds read low
[3] = S. cerevisiae deletion strains, locus YMR263W, strain SAP30, active compounds read low
[4] = S. cerevisiae deletion strains, locus YMR307W, strain GAS1, active compounds read low
[5] = S. cerevisiae deletion strains, locus YNL322C, strain KRE1, active compounds read low
[6] = S. cerevisiae deletion strains, locus YPL055C, strain LGE1, active compounds read low
[7] = S. cerevisiae deletion strains, locus YPL241C, strain CIN2, active compounds read low

Measured: normalized growth

COc1ccc(/C=C/C(=O)Nc2ccccc2C(=O)O)cc1OC
inactive: [1] 1.03 | S. cerevisiae deletion strains, locus YAL040C, strain CLN3, active compounds read low 0.97 | S. cerevisiae deletion strains, locus YCL061C, strain MRC1 (second series), active compounds read low 0.99 | [2] 0.994 | S. cerevisiae deletion strains, locus YDR363W, strain ESC2, active compounds read low 1.01 | S. cerevisiae deletion strains, locus YER002W, strain NOP16, active compounds read low 0.985 | [3] 0.996 | [4] 1.01 | S. cerevisiae deletion strains, locus YNL175C, strain NOP13, active compounds read low 0.979 | S. cerevisiae deletion strains, locus YNL197C, strain WHI3, active compounds read low 0.964 | S. cerevisiae deletion strains, locus YNL224C, strain SQS1, active compounds read low 0.999 | [5] 1.02 | S. cerevisiae deletion strains, locus YOR083W, strain WHI5 (second series), active compounds read low 0.964 | [6] 1.05 | [7] 0.991

CC(=O)C1=C(O)C2C3c4c[nH]c5cccc(c45)CC3C(C)(C)N2C1=O (stereo unspecified)
inactive: [1] 0.994 | S. cerevisiae deletion strains, locus YBR021W, strain FUR4, active compounds read low 0.983 | S. cerevisiae deletion strains, locus YBR229C, strain ROT2, active compounds read low 0.997 | S. cerevisiae deletion strains, locus YCL029C, strain bik1, active compounds read low 1 | S. cerevisiae deletion strains, locus YDL035C, strain GPR1, active compounds read low 1.01 | S. cerevisiae deletion strains, locus YDL074C, strain BRE1, active compounds read low 1.01 | S. cerevisiae deletion strains, locus YDL101C, strain DUN1, active compounds read low 1.01 | S. cerevisiae deletion strains, locus YDL134C, strain PPH21, active compounds read low 1 | S. cerevisiae deletion strains, locus YDL185W, strain tfp1, active compounds read low 0.995 | S. cerevisiae deletion strains, locus YDL192W, strain arf1, active compounds read low 1 | S. cerevisiae deletion strains, locus YDR101C, strain arx1, active compounds read low 0.995 | [2] 1.01 | S. cerevisiae deletion strains, locus YDR162C, strain NBP2, active compounds read low 0.993 | S. cerevisiae deletion strains, locus YDR318W, strain mcm21, active compounds read low 1.01 | S. cerevisiae deletion strains, locus YDR388W, active compounds read low 1 | S. cerevisiae deletion strains, locus YDR502C, strain sam2, active compounds read low 1.01 | S. cerevisiae deletion strains, locus YEL061C, strain CIN8, active compounds read low 0.989 | S. cerevisiae deletion strains, locus YER110C, active compounds read low 1.01 | S. cerevisiae deletion strains, locus YER155C, strain BEM2, active compounds read low 1 | S. cerevisiae deletion strains, locus YER167W, strain BCK2, active compounds read low 1.01 | S. cerevisiae deletion strains, locus YGL078C, strain dbp3, active compounds read low 1 | S. cerevisiae deletion strains, locus YGL086W, strain mad1, active compounds read low 1.01 | S. cerevisiae deletion strains, locus YGL248W, strain PDE1, active compounds read low 0.997 | S. cerevisiae deletion strains, locus YGR078C, strain PAC10, active compounds read low 0.975 | S. cerevisiae deletion strains, locus YGR135W, strain pre9, active compounds read low 0.993 | S. cerevisiae deletion strains, locus YGR229C, strain SMI1, active compounds read low 0.971 | S. cerevisiae deletion strains, locus YGR252W, strain gcn5, active compounds read low 1.04 | S. cerevisiae deletion strains, locus YHR030C, strain SLT2, active compounds read low 1.01 | S. cerevisiae deletion strains, locus YHR079C, strain IRE1 (second series), active compounds read low 1.02 | S. cerevisiae deletion strains, locus YHR094C, strain hxt1, active compounds read low 1 | S. cerevisiae deletion strains, locus YHR129C, strain ARP1, active compounds read low 1 | S. cerevisiae deletion strains, locus YHR200W, strain rpn10, active compounds read low 1.01 | S. cerevisiae deletion strains, locus YIL066C, strain RNR3, active compounds read low 1.04 | S. cerevisiae deletion strains, locus YIL073C, strain SPO22, active compounds read low 1.07 | S. cerevisiae deletion strains, locus YIL125W, strain kgd1, active compounds read low 1 | S. cerevisiae deletion strains, locus YIR030C, strain dcg1, active compounds read low 1 | S. cerevisiae deletion strains, locus YJL095W, strain BCK1, active compounds read low 1 | S. cerevisiae deletion strains, locus YJL134W, strain LCB3, active compounds read low 1.01 | S. cerevisiae deletion strains, locus YJL168C, strain set2, active compounds read low 1.01 | S. cerevisiae deletion strains, locus YJL187C, strain SWE1 (second series), active compounds read low 1.01 | S. cerevisiae deletion strains, locus YJR043C, strain POL32, active compounds read low 1.01 | S. cerevisiae deletion strains, locus YJR075W, strain HOC1, active compounds read low 1 | S. cerevisiae deletion strains, locus YKL009W, strain mrt4, active compounds read low 1.03 | S. cerevisiae deletion strains, locus YKL068W, active compounds read low 1 | S. cerevisiae deletion strains, locus YKL085W, strain MDH1 (second series), active compounds read low 0.994 | S. cerevisiae deletion strains, locus YKL085W, strain MDH1, active compounds read low 0.994 | S. cerevisiae deletion strains, locus YKL190W, strain CNB1, active compounds read low 0.99 | S. cerevisiae deletion strains, locus YKR001C, strain vps1, active compounds read low 1 | S. cerevisiae deletion strains, locus YLR039C, strain RIC1, active compounds read low 0.979 | S. cerevisiae deletion strains, locus YLR058C, strain SHM2, active compounds read low 1 | S. cerevisiae deletion strains, locus YLR102C, strain apc9, active compounds read low 1.01 | S. cerevisiae deletion strains, locus YLR262C, strain YPT6, active compounds read low 0.97 | S. cerevisiae deletion strains, locus YLR268W, strain sec22, active compounds read low 0.995 | S. cerevisiae deletion strains, locus YLR330W, strain CHS5, active compounds read low 0.992 | S. cerevisiae deletion strains, locus YLR342W, strain FKS1 (second series), active compounds read low 1.02 | S. cerevisiae deletion strains, locus YLR371W, strain rom2, active compounds read low 1.01 | S. cerevisiae deletion strains, locus YLR418C, strain cdc73, active compounds read low 0.99 | S. cerevisiae deletion strains, locus YML016C, strain PPZ1, active compounds read low 1 | S. cerevisiae deletion strains, locus YML032C, strain rad52, active compounds read low 1.01 | S. cerevisiae deletion strains, locus YML124C, strain tub3, active compounds read low 1 | S. cerevisiae deletion strains, locus YMR078C, strain ctf18, active compounds read low 1 | S. cerevisiae deletion strains, locus YMR223W, strain ubp8, active compounds read low 1.03 | [3] 1.01 | [4] 1.08 | S. cerevisiae deletion strains, locus YNL067W, strain RPL9B, active compounds read low 1 | S. cerevisiae deletion strains, locus YNL128W, strain TEP1, active compounds read low 0.998 | S. cerevisiae deletion strains, locus YNL153C, strain GIM3, active compounds read low 0.999 | S. cerevisiae deletion strains, locus YNL233W, strain BNI4, active compounds read low 1.01 | S. cerevisiae deletion strains, locus YNL250W, strain rad50, active compounds read low 1.01 | S. cerevisiae deletion strains, locus YNL271C, strain bni1, active compounds read low 1.01 | S. cerevisiae deletion strains, locus YNL298W, strain CLA4, active compounds read low 0.998 | S. cerevisiae deletion strains, locus YNL307C, strain MCK1, active compounds read low 1.02 | [5] 1 | S. cerevisiae deletion strains, locus YNR052C, strain pop2, active compounds read low 1.01 | S. cerevisiae deletion strains, locus YOL006C, strain TOP1, active compounds read low 1.06 | S. cerevisiae deletion strains, locus YOL012C, strain htz1 0.841 | S. cerevisiae deletion strains, locus YOL147C, strain pex11, active compounds read low 1.01 | S. cerevisiae deletion strains, locus YOR061W, strain CKA2, active compounds read low 1 | S. cerevisiae deletion strains, locus YOR069W, strain VPS5, active compounds read low 0.993 | S. cerevisiae deletion strains, locus YOR136W, strain idh2, active compounds read low 1.01 | S. cerevisiae deletion strains, locus YOR144C, strain elg1, active compounds read low 1 | S. cerevisiae deletion strains, locus YOR184W, strain ser1, active compounds read low 1.03 | S. cerevisiae deletion strains, locus YOR316C, strain cot1, active compounds read low 1 | [6] 0.976 | [7] 1.05 | S. cerevisiae deletion strains, locus YPR119W, strain clb2, active compounds read low 1 | S. cerevisiae deletion strains, locus YPR141C, strain kar3, active compounds read low 1 | S. cerevisiae deletion strains, locus YPR163C, strain tif3, active compounds read low 1 | S. cerevisiae deletion strains, locus YPR167C, strain met16, active compounds read low 1.01 | S. cerevisiae deletion strains, strain wtn01, active compounds read low 0.995 | S. cerevisiae strains, strain wild type, active compounds read low 0.971
